40 compounds from PubChem BioAssay (NCATS) can be followed below.

Structures are written as SMILES. Records with an inconclusive call do not appear. Entries that show only a call come without a potency. Active and inactive are the calls of the source. Calls come from the whole dose curve; as a rule, active = well fitted curve in either direction with a large enough effect (not every such curve was filed as active); inconclusive = small, poorly fitted or top-dose-only effect, or another doubt; inactive = flat fitted curve, though single readings scatter.

This experiment has as its target Mitogen-activated protein kinase 10 (Mus musculus) (UniProt Q61831). Briefly: JNK3 AlphaScreen Assay (AID 530).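 Note: kinase came from lysate of stimulated human HepG2 cells.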 The following applies: JNK3 lysate, c-Jun phosphorylation; series mostly up to 57.1 µM. The source says: NIH Chemical Genomics Center [NCGC]
NIH Molecular Libraries Screening Centers Network [MLSCN]
The c-jun N-terminal kinase (JNK) family are serine/threonine protein kinases that phosphorylate c-jun, a component of the transcription factor […] (AP-1). JNK kinases are members of the mitogen-activated protein kinase family including the extracellular regulated kinases and p38 kinases. Three JNK genes (JNK 1, 2, and 3) have been identified in humans so far. JNK1 and JNK2 have a broad distribution and JNK3 is primarily found in neuronal tissues and cardiac myocytes.
JNK3 has been under consideration as a target for the treatment of neurodegenerative disorders. […] JNK pathway is also involved in pathological process in a mouse model of Parkinson's disease (Xia et al., 2001).
Given these potential tissue distributions and links to neuroprotection, JNK3 inhibitors should provide useful investigational tools to study the role of this kinase in several diseases including, arthritis, stroke, myocardial infarction, ischemic injury and Parkinson's disease.
A homogeneous AlphaScreen is developed to measure the activity of JNK3. AlphaScreen is a two bead-based proximity-dependent chemical energy transfer luminescent assay platform. The phosphorylation of a biotinylated c-jun substrate by JNK3 can be detected with an antibody raised against phosphorylated c-jun. This process brings streptavidin donor beads and Protein-A acceptor beads to within a proximity range of <200 nm, and subsequently lead a chemical luminescent reaction upon exciting donor beads with 680 nm laser excitation light. Inhibition of JNK3 activity by small molecules and subsequent decrease in the antibody binding to biotinylated c-jun could attenuate or abolish this chemical luminescent reaction.
Yang DD, Kuan CY, Whitmarsh AJ, Rincon M, Zheng TS, Davis RJ, Rakic P and Flavell RA (1997) Absence of excitotoxicity-induced apoptosis in the hippocampus of mice lacking the Jnk3 gene. Nature 389:865-870. [PMID: 9349820]
Herdegen T, Claret FX, Kallunki T, Martin-Villalba A, Winter C, Hunter T, and Karin M (1998) Lasting N-terminal phosphorylation of c-Jun and activation of c-Jun N-terminal kinases after neuronal injury. J.Neurosci. 18:5124-5135. [PMID: 9651196]
Xia XG, Harding T, Weller M, Bieneman A, Uney JB and Schulz JB (2001) Gene transfer of the JNK interacting protein-1 protects dopaminergic neurons in the MPTP model of Parkinson's disease. Proc.Natl.Acad.Sci.U.S.A. 98:10433-10438.
NCGC Assay Protocol Summary:
GST-cJun (1-79) (Stratagene, La Jolla CA, #205145) was biotnylated by PerkinElmer (PerkinElmer-BioSignalInc. Montreal, Canada) and was detectable by the streptavidin Donor beads. Anti-(phospho)cJun (Ser73) antibody was from UpState (Charlottesvilles, VA, #06-659). JNK3-containing lysates were generated from HepG2 cells and pre-activated by interleukin1-beta and tumor necrosis factor alpha. All reagents were stored at -20 C before using. Phosphorylated biotinylated-GST-cJun was recognized by Anti-(phospho)cJun (Ser73) antibody and this process brings acceptor and donor beads together. Therefore JNK3 phosphorylation of cJun can be measured by Alpha reading by EnVision (PerkinElmer, Boston, MA).
The composition of kinase buffer was (in mM) 20 tris- HCl (pH 7.6) 10 MgCl2, 1 DTT, and 0.1 Na3VO4 and 0.01% Tween-20. Beads were diluted in detection buffer containing (in mM) 20 tris-HCl (pH 7.7), 20 NaCl and 80 EDTA and 0.3% BSA. The assay was performed at room temperature. All compounds were screened as titrations from 0.6 nM to 46 uM final concentration. The assay was performed in 1536-well format (white solid bottom and untreated) as follows:
Sequence,Parameter,Value,Description
1,Reagent,3 uL,Biotin-GST-cJun, Anti-(phospho)cJun and pre-activated JNK3-containing lysates
2,Compound,23 nL,Final concentration was 0.6nM to 46uM
3,Time,15 minutes,Room Temperature
4,Reagent,1 uL,ATP final concentration 10uM
6,Reagent,0.5 uL,2ng/well bead mixture
[…]
For orientation: Alpha assays give light when donor and acceptor beads are brought close together.
`COC(=O)Nc1ccc2[nH]cc(CCNC(C)=O)c2c1`: the Potency entry is “inactive”. As for `CCCCCCCCCCCCCCCC(=O)O[C@H](CC(=O)O)C[N+](C)(C)C`, the Potency result was “inactive”. Still for that read-out and setting: with `OC[C@H]1O[C@H](n2cnc3c(NC4CCCC4)nc(Cl)nc32)[C@@H](O)[C@@H]1O` the entry was “inactive”; with `O=C(c1c(O)c2ccc(Cl)cc2[nH]c1=O)C1CC1`, “inactive”; with `O=C1CC2(CCCC2)CC(=O)N1CCCCNC[C@H]1COc2ccccc2O1`, “inactive”. Same read-out and setting: for `FC(F)(F)c1cc(CO[C@H]2CCCN[C@H]2c2ccccc2)cc(C(F)(F)F)c1` the value was “inactive”; for `CS(=O)(=O)Nc1c(O)ccc2c1CCC[C@H]2C1=NCCN1`, “inactive”. Consider `O=C(O)Cc1cc2ccccc2nc1C(=O)O`, for which the Potency result is “inactive”.

For the compound `CCCCCCCCCCCCCCC[C@@H](O)[C@@H](N)CO`, the Potency result is “inactive”. For `COc1cc2nc(N3CCN(C(=O)[C@H]4CCCO4)CC3)nc(N)c2cc1OC`, the Potency result was “inactive”. The same measure, in the same setting: with `c1cc2c(cc1C1CCCCC1)c1c3n2CCN[C@H]3CCC1` the entry was “inactive”; with `CCN(CC)CCOC(=O)C1(c2ccc([N+](=O)[O-])cc2)CCCC1`, “inactive”; with `C[C@@H](CC(=O)O)[C@@H](N)C(=O)O`, “inactive”. `CCOC(=O)c1c(C)[nH]c2ccc3c(c12)CN1CCc2cc(OC)ccc2[C@@H]1O3`: the Potency result is “inactive”. Turning to `CCN(CC)C[C@@H]1CCCCN1CC(=O)N1c2ccccc2C(=O)Nc2cccnc21`, the Potency result is “inactive”. Still for that read-out and setting: for `COC(=O)c1ccccc1NC(=O)c1ccc(F)cc1` the value was “inactive”; for `COc1ccccc1N1CCN(CCn2c(=O)[nH]c3c([nH]c4ccccc43)c2=O)CC1`, “inactive”; for `CCCn1c(=O)c2[nH]c(-c3ccc(OCC(=O)Nc4ccc(C#N)cc4)cc3)nc2n(CCC)c1=O`, “inactive”. For `Cc1c2ccccc2c(CSC(=N)N)c2ccccc12`, the activity change, negative = inhibition is 27.8% [at 11.4 µM] (inactive). Regarding `COc1ccccc1NC(=O)Nc1nc(-c2cccnc2)nc2ccccc12`, the Potency result was “inactive”. Same read-out and setting: for `N[C@@H](C(=O)O)[C@H](CC(=O)O)c1ccc(Cl)cc1` the value was “inactive”. With `Clc1cccc(Nc2nnc(-c3ccccc3)c3ccccc23)c1`, the Potency entry is “inactive”. With `CC(C)C[C@H](NC(=O)N1CCCCCC1)C(=O)N[C@H](Cc1cn(C)c2ccccc12)C(=O)N[C@H](Cc1ccccn1)C(=O)O`, the Potency result was “inactive”. Same read-out and setting: with `N[C@@H](CO)C(=O)O` the entry was “inactive”; with `O=C(O)c1c2ccccc2cc2ccccc12`, “inactive”. On to `Cc1c(C(=O)NN2CCOCC2)nn(-c2ccc(Cl)cc2Cl)c1-c1ccc(I)cc1`, for which the Potency result was “inactive”. Turning to `C=C[C@@]1(C)CC(=O)[C@@]2(O)[C@@]3(C)[C@@H](O)CCC(C)(C)[C@@H]3[C@H](O)[C@H](OC(C)=O)[C@@]2(C)O1`, the Potency result was “inactive”. Same read-out and setting: with `N[C@H](C(=O)O)[C@@H]1C[C@@H]1C(=O)O` the entry was “inactive”; with `COc1ccc(NS(=O)(=O)c2ccc(I)cc2)cc1N1CCN(C)CC1`, “inactive”; with `NCCCCCCNS(=O)(=O)c1ccc2c(Cl)cccc2c1`, “inactive”. The same measure, in the same setting: for `C[C@@H](CCc1ccc(O)cc1)NCCc1ccc(O)c(O)c1` the value was “inactive”; for `N[C@H](CCC(=O)NCC(=O)O)C(=O)O`, “inactive”; for `COc1ccccc1N1CCN(CCN2C(=O)c3ccccc3C(C)(C)C2=O)CC1`, “inactive”. Regarding `CNc1ncnc2c1ncn2[C@H]1C[C@H](OP(=O)(O)O)[C@H](COP(=O)(O)O)O1`, the Potency entry is “inactive”. Same read-out and setting: for `S=C(Nc1ccccc1)Nc1nccs1` the value was “inactive”.

As for `OC[C@@H](O)COc1cccc2ccccc12`, the Potency entry is “inactive”. On the same count and under the same terms, with `c1csc(CNc2ncnc3ccc(-c4ccc5c(c4)OCO5)cc23)c1` the entry was “inactive”; with `CCCCCC(=O)O[C@H](CC(=O)O)C[N+](C)(C)C`, “inactive”. Same read-out and setting: with `CN(C)CCCSc1ccccc1NC(=O)/C=C\c1ccccc1` the entry was “inactive”; with `CN1Cc2c(C(=O)OC(C)(C)C)ncn2-c2ccsc2C1=O`, “inactive”.
